Measured values from PubChem BioAssay.
Values without a mark were called inactive. How the calls were made is not given here.

Test: compounds altering circadian rhythm period length – cell-based, LOPAC library, luminescence reporter (AID 2774);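 further: values are relative to mean of DMSO wells on each plate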
Conditions: circadian reporter cells, at 7 µM, actives lie on both sides

Row | Structure (SMILES) | period change
1 | COc1ccc(CCN(C)CCCC(C#N)(c2cc(OC)c(OC)c(OC)c2)C(C)C)cc1OC (centres undefined) | -0.105 h
2 | N[C@@H](CC(=O)O)C(=O)O | 0.065 h
3 | C[C@]12CCC(=O)C=C1CC[C@@H]1[C@@H]2CC[C@@]2(C)[C@H]1CC[C@]2(O)C(=O)CO | -0.335 h
4 | O=c1[nH]c(=O)n([C@H]2C[C@H](O)[C@@H](CO)O2)cc1Br | -0.205 h
5 | CC1=C(CC(=O)O)c2cc(F)ccc2/C1=C\c1ccc(S(C)(=O)=O)cc1 | 0.07 h
6 | CCN1CCc2nc(N)oc2CC1 | 0.015 h
7 | CSc1ccc(C(=O)c2[nH]c(=O)[nH]c2C)cc1 | 0.015 h
8 | NC(N)=NCCC[C@H](N)C(=O)O | -0.2 h
9 | C[N+](C)(C)CCOC(=O)CCC(=O)OCC[N+](C)(C)C | 0.025 h
10 | Cc1nc2c([nH]1)c(=O)n(C)c(=O)n2Cc1ccco1 | 0.08 h
11 | OCCN1CCN(CC/C=C2/c3ccccc3Sc3ccc(C(F)(F)F)cc32)CC1 | -0.1 h
12 | Nc1cc(=O)[nH]c(N)n1 | -0.06 h
13 | CC(=O)[C@@]1(O)CC[C@H]2[C@@H]3CCC4=CC(=O)CC[C@]4(C)[C@H]3CC[C@@]21C | 0.035 h
14 | CCC(=O)c1ccc2c(c1)N(CCCN(C)C)c1ccccc1S2 | -0.02 h
15 | CCNC(=O)N1CCN(CCCC(c2ccc(F)cc2)c2ccc(F)cc2)CC1 | -0.05 h
16 | C(=C\c1ccccc1)/CN1CCN(C(c2ccccc2)c2ccccc2)CC1 | 0.12 h
17 | COC(=O)[C@@H](N)Cc1ccc(O)c(O)c1 | 0.105 h
18 | O=C(O)CN(CCOCCOCCN(CC(=O)O)CC(=O)O)CC(=O)O | 0.1 h
19 | O=C(O)CP(=O)(O)O | 0.02 h
20 | N[C@@H](COP(=O)(O)O)C(=O)O | 0.04 h

Test: compounds altering viability of human ES cells (AID 493140);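 further: cells exposed to compounds for four days before counting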
Conditions: human embryonic stem cell survival screen; active compounds read high

Row | Structure (SMILES) | survival
21 | CC(=O)Oc1cc(C(F)(F)F)ccc1C(=O)O | 9.25
22 | OCCN1CCN(CC/C=C2/c3ccccc3Sc3ccc(C(F)(F)F)cc32)CC1 | 3.17
23 | C(=C\c1ccccc1)/CN1CCN(C(c2ccccc2)c2ccccc2)CC1 | 11.3
24 | CCCCCCCCCCCCCCC[C@H](O)[C@@H](N)CO | 80
